Measurements as given in PubChem BioAssay AID1159580 (chemical genetic matrix, 2015).
Values joined by “and” are separate entries in the source; they are usually repeats but may differ in a detail not shown here. Equal values may be shown once. The campaign covered roughly 5,500 compounds. About 2,000 (36%) were called active. Not shown: some 18% with an inconclusive outcome. Cut-off read from the data, not from the text of the source: active = normalized growth mostly below about 0.91 (no sharp cut-off); inconclusive = no clear call, values can overlap the other calls; inactive = mostly above about 0.92. The list shows a part of the results.

Assay: chemical genetic growth profiling, strain panel (AID 1159580);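 note: tested at 20 µM; growth read once vehicle control cultures reached saturation at 30 °C; 1 = growth at the plate median or of vehicle wells; lower values mean less growth of the strain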
Details: growth OD
[1] = S. cerevisiae deletion strains, locus YDR150W, strain NUM1, active compounds read low
[2] = S. cerevisiae deletion strains, locus YJR075W, strain HOC1, active compounds read low
[3] = S. cerevisiae deletion strains, locus YNL322C, strain KRE1, active compounds read low
[4] = S. cerevisiae deletion strains, locus YPL241C, strain CIN2, active compounds read low
[5] = S. cerevisiae deletion strains, locus YBR229C, strain ROT2, active compounds read low
[6] = S. cerevisiae deletion strains, locus YDL101C, strain DUN1, active compounds read low
[7] = S. cerevisiae deletion strains, locus YGR078C, strain PAC10, active compounds read low
[8] = S. cerevisiae deletion strains, locus YHR030C, strain SLT2, active compounds read low
[9] = S. cerevisiae deletion strains, locus YLR039C, strain RIC1, active compounds read low
[10] = S. cerevisiae deletion strains, locus YLR262C, strain YPT6, active compounds read low
[11] = S. cerevisiae deletion strains, locus YNL153C, strain GIM3, active compounds read low
[12] = S. cerevisiae strains, strain wild type, active compounds read low

Measured: normalized growth

NC(CCP(=O)(O)O)C(=O)O (stereo not drawn)
inactive: S. cerevisiae deletion strains, locus YAL040C, strain CLN3, active compounds read low 1.01 | S. cerevisiae deletion strains, locus YCL061C, strain MRC1 (second series), active compounds read low 1 | [1] 1.01 | S. cerevisiae deletion strains, locus YDR363W, strain ESC2, active compounds read low 0.988 | S. cerevisiae deletion strains, locus YER002W, strain NOP16, active compounds read low 1.02 | [2] 0.992 | S. cerevisiae deletion strains, locus YNL175C, strain NOP13, active compounds read low 1 | S. cerevisiae deletion strains, locus YNL197C, strain WHI3, active compounds read low 0.983 | S. cerevisiae deletion strains, locus YNL224C, strain SQS1, active compounds read low 0.989 | [3] 0.986 | S. cerevisiae deletion strains, locus YOR083W, strain WHI5 (second series), active compounds read low 1.01 | [4] 1

CC(C)(C)S(=O)(=O)c1cnc(N)nc1N
inactive: S. cerevisiae deletion strains, locus YAL013W, strain DEP1, active compounds read low 1.03 | [5] 1.01 | [6] 1 | [1] 0.969 | S. cerevisiae deletion strains, locus YEL061C, strain CIN8, active compounds read low 0.993 | [7] 1.01 | S. cerevisiae deletion strains, locus YGR229C, strain SMI1, active compounds read low 1.01 | [8] 1.07 | S. cerevisiae deletion strains, locus YHR087W, strain rtc3, active compounds read low 1 | S. cerevisiae deletion strains, locus YJL187C, strain SWE1, active compounds read low 1.02 | S. cerevisiae deletion strains, locus YJR043C, strain POL32, active compounds read low 0.985 | [2] 1.01 | S. cerevisiae deletion strains, locus YKL190W, strain CNB1, active compounds read low 1 | [9] 1.05 | S. cerevisiae deletion strains, locus YLR058C, strain SHM2 (second series), active compounds read low 1.01 | S. cerevisiae deletion strains, locus YLR085C, strain ARP6, active compounds read low 1.05 | [10] 1.06 | S. cerevisiae deletion strains, locus YML094W, strain GIM5, active compounds read low 1.01 | S. cerevisiae deletion strains, locus YMR219W, strain ESC1, active compounds read low 1.01 | S. cerevisiae deletion strains, locus YMR263W, strain SAP30, active compounds read low 0.986 | [11] 1 | S. cerevisiae deletion strains, locus YNL298W, strain CLA4 (second series), active compounds read low 1.04 | [3] 1.02 | S. cerevisiae deletion strains, locus YNR030W, strain Alg12, active compounds read low 1.03 | S. cerevisiae deletion strains, locus YPL055C, strain LGE1, active compounds read low 0.972 | [4] 1.02 | S. cerevisiae deletion strains, locus YPR135W, strain CTF4, active compounds read low 1.03 | [12] 1.01

C[C@]12[C@H](O)CC3C(CC[C@@H]4C[C@@H](O)CC[C@]34C)[C@@]1(O)CC[C@@H]2C1=CC(=O)OC1 (stereo partly drawn)
inactive: S. cerevisiae deletion strains, locus YBR021W, strain FUR4, active compounds read low 1.05 | [5] 1.01 | S. cerevisiae deletion strains, locus YCL029C, strain bik1, active compounds read low 0.992 | S. cerevisiae deletion strains, locus YDL035C, strain GPR1, active compounds read low 1.07 | S. cerevisiae deletion strains, locus YDL074C, strain BRE1, active compounds read low 1.07 | [6] 1.01 | S. cerevisiae deletion strains, locus YDL134C, strain PPH21, active compounds read low 0.997 | S. cerevisiae deletion strains, locus YDL185W, strain tfp1, active compounds read low 0.987 | S. cerevisiae deletion strains, locus YDL192W, strain arf1, active compounds read low 1 | S. cerevisiae deletion strains, locus YDR101C, strain arx1, active compounds read low 1.01 | S. cerevisiae deletion strains, locus YDR162C, strain NBP2, active compounds read low 1.01 | S. cerevisiae deletion strains, locus YDR318W, strain mcm21, active compounds read low 0.999 | S. cerevisiae deletion strains, locus YDR388W, active compounds read low 0.976 | S. cerevisiae deletion strains, locus YDR502C, strain sam2, active compounds read low 0.971 | S. cerevisiae deletion strains, locus YER110C, active compounds read low 0.974 | S. cerevisiae deletion strains, locus YER155C, strain BEM2, active compounds read low 0.998 | S. cerevisiae deletion strains, locus YER167W, strain BCK2, active compounds read low 1.02 | S. cerevisiae deletion strains, locus YGL078C, strain dbp3, active compounds read low 0.979 | S. cerevisiae deletion strains, locus YGL086W, strain mad1, active compounds read low 0.983 | S. cerevisiae deletion strains, locus YGL248W, strain PDE1, active compounds read low 1.01 | [7] 1.01 | S. cerevisiae deletion strains, locus YGR135W, strain pre9, active compounds read low 0.941 | S. cerevisiae deletion strains, locus YGR252W, strain gcn5, active compounds read low 0.923 | [8] 1.01 and 1 | S. cerevisiae deletion strains, locus YHR079C, strain IRE1 (second series), active compounds read low 0.98 | S. cerevisiae deletion strains, locus YHR079C, strain IRE1, active compounds read low 0.993 | S. cerevisiae deletion strains, locus YHR094C, strain hxt1, active compounds read low 0.976 | S. cerevisiae deletion strains, locus YHR129C, strain ARP1, active compounds read low 1.01 | S. cerevisiae deletion strains, locus YHR200W, strain rpn10, active compounds read low 0.968 | S. cerevisiae deletion strains, locus YIL066C, strain RNR3, active compounds read low 1.04 | S. cerevisiae deletion strains, locus YIL073C, strain SPO22, active compounds read low 1 | S. cerevisiae deletion strains, locus YIL125W, strain kgd1, active compounds read low 0.984 | S. cerevisiae deletion strains, locus YIR030C, strain dcg1, active compounds read low 0.986 | S. cerevisiae deletion strains, locus YJL095W, strain BCK1, active compounds read low 0.999 and 0.994 | S. cerevisiae deletion strains, locus YJL134W, strain LCB3, active compounds read low 1.01 | S. cerevisiae deletion strains, locus YJL168C, strain set2, active compounds read low 0.994 | S. cerevisiae deletion strains, locus YJL187C, strain SWE1 (second series), active compounds read low 1.01 | S. cerevisiae deletion strains, locus YJR066W, strain TOR1, active compounds read low 0.903 | S. cerevisiae deletion strains, locus YKL009W, strain mrt4, active compounds read low 1.02 | S. cerevisiae deletion strains, locus YKL068W, active compounds read low 0.994 | S. cerevisiae deletion strains, locus YKL085W, strain MDH1 (second series), active compounds read low 0.975 | S. cerevisiae deletion strains, locus YKL085W, strain MDH1, active compounds read low 0.975 | S. cerevisiae deletion strains, locus YKR001C, strain vps1, active compounds read low 1.01 | [9] 1.05 | S. cerevisiae deletion strains, locus YLR058C, strain SHM2, active compounds read low 1.02 | S. cerevisiae deletion strains, locus YLR102C, strain apc9, active compounds read low 0.982 | S. cerevisiae deletion strains, locus YLR113W, strain HOG1, active compounds read low 1.03 | [10] 1.09 | S. cerevisiae deletion strains, locus YLR268W, strain sec22, active compounds read low 1.01 | S. cerevisiae deletion strains, locus YLR342W, strain FKS1 (second series), active compounds read low 1.05 | S. cerevisiae deletion strains, locus YLR371W, strain rom2, active compounds read low 0.996 | S. cerevisiae deletion strains, locus YLR418C, strain cdc73, active compounds read low 0.955 | S. cerevisiae deletion strains, locus YML016C, strain PPZ1, active compounds read low 1.02 | S. cerevisiae deletion strains, locus YML032C, strain rad52, active compounds read low 0.998 | S. cerevisiae deletion strains, locus YML124C, strain tub3, active compounds read low 0.986 | S. cerevisiae deletion strains, locus YMR078C, strain ctf18, active compounds read low 0.979 | S. cerevisiae deletion strains, locus YMR223W, strain ubp8, active compounds read low 0.974 | S. cerevisiae deletion strains, locus YMR307W, strain GAS1, active compounds read low 1.13 | S. cerevisiae deletion strains, locus YNL067W, strain RPL9B, active compounds read low 0.99 | [11] 1 | S. cerevisiae deletion strains, locus YNL183C, strain NPR1, active compounds read low 0.924 | S. cerevisiae deletion strains, locus YNL233W, strain BNI4, active compounds read low 1 | S. cerevisiae deletion strains, locus YNL250W, strain rad50, active compounds read low 0.974 | S. cerevisiae deletion strains, locus YNL271C, strain bni1, active compounds read low 0.991 | S. cerevisiae deletion strains, locus YNL298W, strain CLA4, active compounds read low 1.01 | S. cerevisiae deletion strains, locus YNL307C, strain MCK1, active compounds read low 0.977 | S. cerevisiae deletion strains, locus YNR052C, strain pop2, active compounds read low 0.965 | S. cerevisiae deletion strains, locus YOL012C, strain htz1 0.887 | S. cerevisiae deletion strains, locus YOL147C, strain pex11, active compounds read low 0.99 | S. cerevisiae deletion strains, locus YOR061W, strain CKA2, active compounds read low 1.04 | S. cerevisiae deletion strains, locus YOR069W, strain VPS5, active compounds read low 1.01 | S. cerevisiae deletion strains, locus YOR136W, strain idh2, active compounds read low 0.952 | S. cerevisiae deletion strains, locus YOR144C, strain elg1, active compounds read low 0.987 | S. cerevisiae deletion strains, locus YOR184W, strain ser1, active compounds read low 1.03 | S. cerevisiae deletion strains, locus YOR231W, strain MKK1, active compounds read low 1 | S. cerevisiae deletion strains, locus YOR316C, strain cot1, active compounds read low 0.982 | S. cerevisiae deletion strains, locus YPL256C, strain CLN2, active compounds read low 0.982 | S. cerevisiae deletion strains, locus YPR119W, strain clb2, active compounds read low 0.985 | S. cerevisiae deletion strains, locus YPR141C, strain kar3, active compounds read low 0.983 | S. cerevisiae deletion strains, locus YPR163C, strain tif3, active compounds read low 0.988 | S. cerevisiae deletion strains, locus YPR167C, strain met16, active compounds read low 0.984 | S. cerevisiae deletion strains, strain wtn01, active compounds read low 0.998 | [12] 1.03
